Some test systems named below: T-47D breast; BT-549 breast; MDA-MB-435 melanoma; SW-620 colon; MCF7 breast; HCT-116 colon; HCC-2998 colon; KM12 colon.
Holding throughout (assay): NCI-60 one-dose screen, 48 h (100 = growth as untreated, 0 = no growth, -100 = all killed)
What all share (conditions): 10 µM unless noted

Each structure is given as a SMILES string. Several values for one entry are separate records, joined by “and”; a condition that tells them apart may be missing. Equal values may be shown once. About 83,000 compounds went through this panel and 20% of them were active in at least one assay; those are over-represented in the sample as a whole.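 How to read the values: 0–100, growth inhibition (40 = 60% inhibited); 0, no net growth; -100 to 0, cell death (-40 = 40% of starting cells died; -100 = all dead).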 Unmarked numbers belong to inactive results. Activity calls are given as the source filed them. Rule for the calls: active = growth percent below 10; inactive = the rest.

Turning to `O=C(O)Cc1cc(=O)[nH]n(-c2ccccc2)c1=O`, the growth was 98.2% in the experiment with T-47D breast; 103% in the experiment with BT-549 breast; 108% in the experiment with MDA-MB-435 melanoma; 108% with SW-620 colon; 98.9% in the experiment on MCF7 breast; 101% in the experiment with HCT-116 colon. In addition, the growth was 106% in the experiment on HCC-2998 colon and 107% with KM12 colon.
For `CC(=O)c1cccc(OC(=O)c2ccccc2)c1`, the growth with T-47D breast is 102%; with BT-549 breast it was 120%; in the experiment on MDA-MB-435 melanoma it was 117%; in the experiment on SW-620 colon, 106%; in the experiment with MCF7 breast it was 85.2%; in the experiment on HCT-116 colon, 90.1%. In addition, the growth was 101% in the experiment on HCC-2998 colon and 110% with KM12 colon.
For `CC(=O)Oc1ccc(C(c2ccc(OC(C)=O)cc2)c2ccccn2)cc1`, the growth was -15.1% (active) and -18.5% (active) with T-47D breast; -16.4% (active) with BT-549 breast; 110% and 103% in the experiment with MDA-MB-435 melanoma; 104% and 83.9% with SW-620 colon; 20.6% and 34.8% in the experiment with MCF7 breast; 88.6% and 96% with HCT-116 colon. Also, the growth is 70.5% in the experiment with HCC-2998 colon; 80% and 85% in the experiment with KM12 colon.
On to `O=C1C=CC(=O)N1Cc1ccco1`, for which the growth in the experiment with T-47D breast is 91.7%; with BT-549 breast, 100%; with MDA-MB-435 melanoma it was 95.8%; in the experiment with SW-620 colon, 58.4%; in the experiment on MCF7 breast it was 62%; in the experiment on HCT-116 colon it was 52.5%. Besides, the growth with HCC-2998 colon was 101%; with KM12 colon, 103%.
Regarding `CN1C2C=CC(=O)C1C1C(=O)N(c3ccccc3)C(=O)C12` (stereo not drawn), the growth in the experiment on T-47D breast was 68.5%; with BT-549 breast it was 52.9%; in the experiment with MDA-MB-435 melanoma, 80.5%; in the experiment on SW-620 colon, 37.3%; with MCF7 breast it was 44.5%; in the experiment on HCT-116 colon, 35.9%. The growth with HCC-2998 colon was 113%; in the experiment on KM12 colon, 56.3%.
In the case of `NNC(=O)Nc1ccccc1`, the growth in the experiment on T-47D breast was 109%; with BT-549 breast it was 104%; in the experiment on MDA-MB-435 melanoma it was 103%; in the experiment on SW-620 colon, 101%; in the experiment with MCF7 breast, 89.3%; in the experiment on HCT-116 colon, 101%. Moreover, the growth in the experiment on HCC-2998 colon is 113%; in the experiment with KM12 colon, 99.1%.
In the case of `CCOC(=O)c1csc(N)n1`, the growth with T-47D breast is 104% and 98.5%; in the experiment on BT-549 breast, 102% and 105%; in the experiment on MDA-MB-435 melanoma it was 99% and 102%; in the experiment on SW-620 colon, 104% and 103%; in the experiment on MCF7 breast it was 91.8% and 90.8%; with HCT-116 colon, 107% and 99.4%. The growth in the experiment on HCC-2998 colon was 115% and 101%; in the experiment with KM12 colon, 110% and 108%.
For the molecule `CCN(C)c1ccccc1`, the growth is 105% in the experiment on T-47D breast; 84.2% in the experiment with BT-549 breast; 104% in the experiment with MDA-MB-435 melanoma; 110% in the experiment on SW-620 colon; 90.7% in the experiment on MCF7 breast; 106% in the experiment with HCT-116 colon. Further, the results for the growth with HCC-2998 colon and with KM12 colon were 107% and 109%, respectively.
In the case of `O=C(O)c1c2c(nc3ccccc13)Cc1ccccc1-2`, the growth in the experiment with T-47D breast is 97.3% and 98.5%; in the experiment with BT-549 breast it was 103% and 88.1%; in the experiment with MDA-MB-435 melanoma, 112% and 96.6%; in the experiment on SW-620 colon, 99.3% and 90.1%; in the experiment on MCF7 breast, 97.3% and 92%; in the experiment with HCT-116 colon, 95.6% and 104%. For the same molecule, the growth was 98.3% and 99.9% with HCC-2998 colon; 97.8% and 98.9% in the experiment on KM12 colon.
Consider `CS(=O)(=O)c1nsc(N)n1`, for which the growth in the experiment on T-47D breast is 95%; with BT-549 breast it was 107%; in the experiment on MDA-MB-435 melanoma, 107%; in the experiment with SW-620 colon, 100%; in the experiment with MCF7 breast, 99.8%; in the experiment on HCT-116 colon, 103%. Moreover, the growth with HCC-2998 colon is 98.4%; with KM12 colon it was 105%.
As to `c1ccc2c[n+](Cc3ccc4ccccc4n3)ccc2c1`, the growth in the experiment with T-47D breast is 62.6%; with BT-549 breast, 47.2%; in the experiment on MDA-MB-435 melanoma, 90.3%; with SW-620 colon, 87.5%; in the experiment on MCF7 breast it was 72.2%; in the experiment with HCT-116 colon it was 59.3%. In addition, the growth with HCC-2998 colon is 71.7%; in the experiment with KM12 colon, 76.1%.
Take `Cc1ccc(N)cc1S(=O)(=O)O`: the growth in the experiment on T-47D breast was 103% and 117%; with BT-549 breast, 97.9%; in the experiment with MDA-MB-435 melanoma, 115% and 109%; in the experiment on SW-620 colon, 104% and 105%; in the experiment on MCF7 breast it was 105% and 98.8%; in the experiment with HCT-116 colon, 103%. Moreover, the growth in the experiment on HCC-2998 colon was 109% and 108%; with KM12 colon, 98.7% and 104%.
Take `CCOC(=O)c1ccc(C(=N)N)cc1`: the growth in the experiment with T-47D breast was 105%; with BT-549 breast, 119%; with MDA-MB-435 melanoma, 109%; in the experiment on SW-620 colon, 102%; in the experiment on MCF7 breast, 95.3%; in the experiment with HCT-116 colon, 106%. Also, the growth in the experiment with KM12 colon was 109%.

The record behind these values is PubChem BioAssay (NCI).
